# Experimental data as given in PubChem BioAssay AID651658 (Broad Institute, 2012).
# Values joined by “and” are separate entries in the source; they are usually repeats but may differ in a detail not shown here. Equal values may be shown once. Out of some 340,000 compounds screened, about 5,100 (1.5%) were called active. The sample holds actives, similar compounds and a random draw of the others, so the mix is not that of the screen. A number with no mark means an inactive call.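 Rule for the calls: active = mean Tm shift, scaled 0 neutral to 100 positive control, at about 1.3% or above, every replicate too (limit read from the data); inconclusive = no clear call, values can overlap the other calls; inactive = the rest.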
# Target: Fibroblast growth factor 22 (Homo sapiens) (UniProt Q9HCT0)
# Experiment: FGF22 ligand-induced thermal stabilization – biophysical, thermal shift, single point, FGF22 synaptogenesis inhibitor project, primary screen (AID 651658)
# Details: recombinant FGF22 thermal shift, SYPRO orange fluorescence; at 9.99 µM; hits give high values; percent of sucrose octasulfate shift, DMSO zero
# Chain of Fibroblast growth factor 22 (Homo sapiens) (Q9HCT0 whole entry, looked up): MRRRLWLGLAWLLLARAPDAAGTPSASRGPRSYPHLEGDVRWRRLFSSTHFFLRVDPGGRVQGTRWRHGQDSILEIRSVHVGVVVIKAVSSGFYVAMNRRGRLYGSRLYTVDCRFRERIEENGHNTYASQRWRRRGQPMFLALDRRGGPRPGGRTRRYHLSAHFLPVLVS
row,Compound,"activity (Tm shift, normalised)"
1,CC(=O)Oc1ccc2c(=O)oc(-c3ccc([N+](=O)[O-])cc3)nc2c1,-0.034%
2,C[C@@H]1CN([C@H](C)CO)C(=O)c2cc(NS(=O)(=O)c3cn(C)cn3)ccc2O[C@@H](C)CCCCO[C@@H]1CN(C)C(=O)CCC(F)(F)F,-0.484%
3,C[C@@H]1CN([C@H](C)CO)C(=O)Cc2cc(NC(=O)NC3CCCCC3)ccc2O[C@H]1CN(C)S(C)(=O)=O,-0.091% and -0.115%
4,CCOC(=O)CNC(=O)/C(=C\c1ccc(F)cc1)NC(=O)c1ccccc1,0.033%
5,CN(C)CC(=O)N1CCCCN2[C@@H](CO)[C@H](c3ccc(-c4cccnc4)cc3)[C@@H]2C1,0.193%
6,CC(C)NC(=O)Nc1ccc2c(c1)C(=O)N([C@@H](C)CO)C[C@@H](C)[C@H](CN(C)C)OCCCC[C@H](C)O2,-0.748%
7,Cc1cc(C)cc(OCC(=O)NNC(=O)CCN2C(=O)c3ccccc3C2=O)c1,43.2% (active)
8,NC(c1ccccc1)c1csc(NC(=O)Nc2cccc(C(F)(F)F)c2)n1 (configuration not stated),-0.154%
9,C[C@@H]1CN([C@H](C)CO)C(=O)c2cc(NC(=O)CCCCCC(=O)Nc3ccccc3N)ccc2O[C@H]1CN(C)Cc1ccncc1,-0.063%
10,CCOc1ccc2sc(NS(=O)(=O)c3ccc(N)cc3)nc2c1,0.571%
11,C[C@@H]1CN([C@@H](C)CO)C(=O)c2cccc(NC(=O)Nc3ccc(C(F)(F)F)cc3)c2O[C@@H]1CN(C)S(=O)(=O)c1ccc(F)cc1,-0.433%
12,C[C@H](CO)N1C[C@H](C)[C@H](CN(C)C(=O)Nc2ccc(F)cc2)OCCCC[C@H](C)Oc2ccc(NC(=O)CCC(F)(F)F)cc2C1=O,-0.451%
13,Cc1ccc(S(=O)(=O)N(C)C[C@@H]2Oc3c(NC(=O)C4CC4)cccc3C(=O)N([C@H](C)CO)C[C@@H]2C)cc1,0.051%
14,CCCNC(=O)C[C@H]1CC[C@@H]2[C@H](COC[C@H](O)CN2S(=O)(=O)c2ccccc2F)O1,-0.049%
15,COc1ccc(NC(=O)Nc2ccc3c(c2)C(=O)N([C@H](C)CO)C[C@H](C)[C@@H](CN(C)Cc2ccc(C(=O)O)cc2)OCCCC[C@H](C)O3)cc1,-0.009%
16,COc1ccccc1C(=O)NNC(=O)c1ccc(NC(=O)c2ccccc2)cc1,1.4% (active)
17,Cc1ccc(S(=O)(=O)N[C@@H]2CC[C@@H](CCn3cc(C4CC4)nn3)O[C@@H]2CO)cc1,-0.331%
18,C[C@@H]1CN([C@H](C)CO)C(=O)c2cc(NC(=O)c3ccncc3)ccc2O[C@@H]1CN(C)C(=O)Nc1ccc(F)cc1,-0.074%
19,CCn1c(C(C)C)n[nH]c1=S,43.3% (active)
20,C[C@H](CO)N1C[C@H](C)[C@H](CN(C)CC2CCCC2)Oc2ncc(Br)cc2C1=O,-0.016%
21,CO[C@@H]1CN(C)C(=O)c2cc(NC(=O)C3CC3)ccc2OC[C@@H](C)N(Cc2nccs2)C[C@@H]1C,0.295%
22,CO[C@@H]1CN(C)C(=O)c2ccc(NC(=O)Nc3cc(Cl)cc(Cl)c3)cc2OC[C@H](C)NC[C@H]1C,-0.905%
23,CO[C@@H]1CN(C)C(=O)c2ccc(NS(C)(=O)=O)cc2OC[C@@H](C)N(C(=O)C2CCOCC2)C[C@@H]1C,-0.055%
24,CN(C)C(=O)C[C@H]1C[C@@H]2c3cc(NC(=O)CC4CC4)ccc3O[C@@H]2[C@@H](CO)O1,-0.027%

row,Compound,"activity (Tm shift, normalised)"
1,CCC(=O)N(C)C[C@@H]1Oc2ncc(C#CCc3ccccc3)cc2C(=O)N([C@H](C)CO)C[C@H]1C,-0.313%
2,O=C(Nc1cccc(F)c1)NC1CCCCCCC1,0.32%
3,CN(C(=O)CSc1nnc(-c2ccc(C(C)(C)C)cc2)n1C)C1CCS(=O)(=O)C1 (configuration not stated),0.442%
4,O=C(C1CCOCC1)N1CC2(C1)[C@H](c1ccccc1)[C@H](CO)N2Cc1ccc(Cl)cc1,-0.232%
5,S=C(Nc1ccc(Cl)cc1Cl)N1CCCC1,-0.146%
6,O=C(NCCNc1ccc([N+](=O)[O-])cc1)c1cccc2c(Br)cccc12,0%
7,O=C(Nc1nnc(-c2ccccc2F)s1)c1ccccc1F,2.31% (active)
8,CCOc1ccc(NC(=O)CC2C(=O)N(c3ccccc3)C(=O)N2CCOC)cc1 (configuration not stated),-0.014%
9,CCCNC(=O)N1CC2(CN(C(=O)c3cnccn3)C2)c2c([nH]c3cc(OC)ccc23)[C@@H]1CO,0.028%
10,O=C(C[C@H]1CC[C@H]2[C@@H](COC[C@H](O)CN2Cc2ccncc2)O1)NCC1CC1,-0.243%
11,O=C(Cc1cccnc1)N[C@H]1CC[C@H](CCn2cc(-c3ccccc3F)nn2)O[C@H]1CO,8.31% (active)
12,COc1ccccc1/C=N/N1CCN(Cc2ccccc2Cl)CC1,-0.025%
13,COc1ccc(NC(=O)CSc2nc(SC)ns2)c(OC)c1,0.019%
14,O=C(Nc1ccc(C(F)(F)F)cc1)N[C@@H]1CC[C@H](CC(=O)N2CCCCC2)O[C@H]1CO,-0.164%
15,COc1ccc2c3c(n(C)c2c1)[C@@H](CO)N(C(=O)c1cnccn1)CC31CCN(C(C)=O)CC1,-0.238%
16,CSc1ccc(/C=N/NC(=O)c2cccc(Cl)c2)cc1,0.743%
17,Cc1cccc(S(=O)(=O)N2C[C@@H](O)COC[C@H]3O[C@H](CC(=O)Nc4ccc(-c5ccccc5)cc4)CC[C@@H]32)c1,1.98% (active)
18,C[C@H]1CN([C@@H](C)CO)C(=O)c2cc(NC(=O)Nc3ccccc3)ccc2O[C@H]1CN(C)C(=O)Nc1ccc(F)cc1,0.055%
19,C[C@@H](NC(=O)C[C@H]1CC[C@@H](NC(=O)Cc2ccccn2)[C@@H](CO)O1)c1ccccc1,-0.123%
20,CC(C)N1C(=O)[C@@]2(Cc3ccccc31)c1ccccc1C(=O)N(C1CCCCC1)[C@H]2c1ccc(CO)cc1,-0.066%
21,C[C@@H]1CN([C@@H](C)CO)C(=O)c2cc(N(C)C)ccc2O[C@@H](C)CCCCO[C@H]1CN(C)C(=O)CCCN(C)C,-1.35%
22,CS(=O)(=O)Nc1cccc(C2=NN(S(=O)(=O)c3ccccc3)C(c3cccs3)C2)c1 (configuration not stated),0.242%
23,O=C(CSc1nn(-c2ccc(F)cc2)c(=S)s1)NC1CCS(=O)(=O)C1 (configuration not stated),0.458%
24,COc1ccc(NC(=O)N(C)C[C@@H]2OCCCC[C@@H](C)Oc3ccc(NC(=O)C4CCCCC4)cc3C(=O)N([C@@H](C)CO)C[C@@H]2C)cc1,-0.291%

row,Compound,"activity (Tm shift, normalised)"
1,Nc1ccc(C(=O)OCC(=O)NC2CCS(=O)(=O)C2)cc1[N+](=O)[O-] (configuration not stated),43.7% (active)
2,O=C(c1cccnc1)N1CCCCN2[C@@H](CO)[C@H](c3ccc(C#Cc4ccccc4)cc3)[C@@H]2C1,-0.469%
3,O=C(COC(=O)Cn1cnc2ccccc21)Nc1cccc2c1C(=O)c1ccccc1C2=O,0.059%
4,O=C(COC(=O)c1cc(-c2cccs2)nn1-c1ccccc1)Nc1cc([N+](=O)[O-])ccc1Cl,43.8% (active)
5,CCn1c(SCC(=O)Nc2nccs2)nnc1-c1ccco1,43.5% (active)
6,Cn1cc(CCC(=O)NC2CC2)c2ccccc21,-0.251%
7,Cc1ccc(NS(=O)(=O)c2ccc(C(=O)NCCCN3CCOCC3)cc2)cc1,-0.45%
8,Cc1nnc(Nc2ccccc2F)s1,0.041%
9,C[C@H]1CN([C@@H](C)CO)C(=O)c2c(c3ccccc3n2C)-c2ccccc2CO[C@@H]1CN(C)Cc1ccc2c(c1)OCCN2C,-0.115%
10,N#CCSc1nc(-c2ccccc2)nc2ccc(F)cc12,-0.193%
11,COC(=O)Cc1nc2c(N)nc(N)nc2[nH]c1=O,44% (active)
12,COc1cc(C(=S)NCc2ccccc2)cc(Br)c1O,44.4% (active)
13,C[C@H]1CN([C@@H](C)CO)C(=O)CCCn2nncc2CO[C@@H]1CN(C)S(=O)(=O)c1ccccc1C#N,-0.468%
14,CCCN1[C@@H]2c3ccc(C4=CCCC4)c(=O)n3C[C@@H]2[C@@H](CO)[C@@H]1C(=O)NCc1ccccn1,-0.078%
15,CC(=O)c1c(-c2ccccc2)c2ccccc2[nH]c1=O,43.2% (active)
16,CC(C)NC(=O)Nc1ccc2c(c1)C(=O)N([C@@H](C)CO)C[C@H](C)[C@@H](CN(C)Cc1ccc(C(=O)O)cc1)OCCCC[C@H](C)O2,0.548%
17,O=C(Cn1c(N2CCN(C/C=C/c3ccccc3)CC2)nc2ccccc21)c1ccccc1,44% (active)
18,C[C@H]1CN([C@@H](C)CO)C(=O)Cc2cc(N(C)C)ccc2O[C@@H]1CN(C)S(=O)(=O)c1ccc(F)cc1,-0.149%
19,O=C(NCC1CC1)[C@H]1[C@H](CO)[C@H]2Cn3c(ccc(/C=C/c4ccccc4)c3=O)[C@@H]1N2C(=O)C1CCC1,0.006%
20,CCc1nnc(NS(=O)(=O)c2ccc(NC(=S)NC(=O)/C=C/c3cccs3)cc2)s1,43.7% (active)
21,O=C(N/C(=C\c1ccc(F)cc1)C(=O)N1CCCCCC1)c1ccccc1,-0.445%
22,O=C(Cc1ccncc1)NCC[C@H]1CC[C@@H](NC(=O)Nc2ccc(Cl)cc2)[C@@H](CO)O1,-0.005%
23,CO[C@H]1CC[C@H]2CCN(C)C(=O)C[C@@H](c3ccccc3)CN(C)C(=O)c3cccc(C#N)c3OC[C@@H]1O2,0.156%
24,O=C(c1cccc([N+](=O)[O-])c1)N1CCN(Cc2ccccc2)CC1,0.006%
